Bioassay records deposited in PubChem by National Center for Advancing Translational Sciences (NCATS).
G9a inh: qHTS Assay for Inhibitors of Histone Lysine Methyltransferase G9a. 350,000 compounds, 8.8% hits. Histone-lysine N-methyltransferase EHMT2 (Homo sapiens), Q96KQ7. G9a H3K9 monomethylation, AlphaScreen, 2 h. Potency, µM (titrated, usually from 102 µM), for inactives: at the highest dose activity, negative = inhibition, most hits filed as inhibitors; also: % is scaled to controls: 0 for no effect and ±100 for the full control effect; nearly all actives have a fitted effect of over 75% in size
Target sequence (Q96KQ7 913-1193 limits assumed): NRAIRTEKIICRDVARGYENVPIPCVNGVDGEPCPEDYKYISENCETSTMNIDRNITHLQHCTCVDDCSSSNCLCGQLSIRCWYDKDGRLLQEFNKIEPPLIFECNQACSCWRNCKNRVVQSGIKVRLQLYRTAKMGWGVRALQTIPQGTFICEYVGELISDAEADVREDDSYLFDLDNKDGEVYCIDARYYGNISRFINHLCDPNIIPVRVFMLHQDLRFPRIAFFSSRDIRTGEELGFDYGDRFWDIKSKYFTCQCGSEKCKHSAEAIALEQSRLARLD
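Using a bead-based AlphaScreen, monomethylated H3K9 product from 2 h room-temperature reactions (G9a 20 nM, peptide 500 nM, SAM 20 uM) was detected with 0.5 ug/mL rabbit anti-H3K9me1 antibody.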
BAZ2B inh: qHTS Assay for Inhibitors of BAZ2B; AlphaScreen BAZ2B-H3K14Ac peptide displacement; Potency, µM (top dose mostly 114 µM), without a hit: at the top dose activity change, negative = inhibition, most hits filed as inhibitors; 360,000 compounds, 4.4% hits; AID 504333, 2011; also: % is scaled to controls: 0 for no effect and ±100 for the full control effect; nearly all actives have a fitted effect of over 60% in size
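AlphaScreen displacement: compounds (up to 110uM) incubated 30 min at room temperature with a preformed 50 nM BAZ2B/50 nM biotinylated H3K14Ac peptide complex in PBS pH 7.4 with Tween-20. Donor and acceptor beads at 10 ug/mL final added, 20 min light-protected before reading.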
Sfp inh: qHTS Assay for Inhibitors of Bacillus subtilis Sfp phosphopantetheinyl transferase (PPTase); Potency, µM, for the others: largest response in the series, negative = inhibition, most hits filed as inhibitors; 310,000 compounds, 3.5% hits; 4'-phosphopantetheinyl transferase ffp (Bacillus subtilis), Q9F4F7; Biochemical Sfp PPTase activity, qHTS;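 also: the enzyme is Sfp with the accession as filed and its product quenches rhodamine fluorescence; 0% = enzyme reaction without inhibitor and -100% = no enzyme wells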
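Fluorescence-quenching assay: 15 nM Sfp-PPTase preincubated 15 min at room temperature with compound, then 5 uM rhodamine-CoA and 12.5 uM BHQ-2-labelled YbbR peptide added. Fluorescence (ex 525/em 598 nm) read at start and after 30 min; difference gives rate.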
JMJD2A Tudor: qHTS Assay for Inhibitors of JMJD2A-Tudor Domain; AlphaScreen JMJD2A-Tudor / H3K4me3 peptide binding; AID 504339, 2011; Potency, µM (highest dose often 114 µM), without a hit: at the highest dose activity change, negative = inhibition, actives largely listed as inhibitors; 390,000 compounds, 4.4% hits; also: % is scaled to controls: 0 for no effect and ±100 for the full control effect; nearly all actives have a fitted effect of over 50% in size
HP1b binding inh: HTS for Inhibitors of HP1-beta Chromodomain Interactions with Methylated Histone Tails; AlphaScreen HP1-beta / biotin-H3K9me3 peptide binding; Potency, µM (top dose mostly 114 µM), for inactives: at the highest dose activity change, negative = inhibition, usual class: inhibitors; 390,000 compounds, 0.56% hits; AID 540317, 2011; also: nearly all actives have a fitted effect of over 70% in size
Target sequence (P83916 whole entry, looked up): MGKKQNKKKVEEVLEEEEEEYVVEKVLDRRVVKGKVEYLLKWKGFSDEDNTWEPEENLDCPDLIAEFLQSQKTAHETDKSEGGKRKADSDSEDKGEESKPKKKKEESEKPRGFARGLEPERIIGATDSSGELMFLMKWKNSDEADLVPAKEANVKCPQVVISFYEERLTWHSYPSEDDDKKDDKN
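AlphaScreen: HP1-beta (50 nM) preformed 30 min with biotin-H3(1-18)K9me3 peptide (50 nM) in PBS pH 7.4, 0.01% Tween-20. Compound added for 30 min at RT, then streptavidin donor/nickel chelate acceptor beads (10 ug/mL) for 30 min.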
L3MBTL1 inh: qHTS Assay for the Inhibitors of L3MBTL1; Potency, µM (titrated, usually from 57.1 µM), inactives show top-dose activity, negative = inhibition, usual class: inhibitors; AID 485360, 2010; AlphaScreen L3MBTL1–H3K9me1 peptide binding; 230,000 compounds, 0.66% hits; Lethal(3)malignant brain tumor-like protein 1 (Homo sapiens), Q9Y468; also: % is scaled to controls: 0 for no effect and ±100 for the full control effect; nearly all actives have a fitted effect of over 60% in size
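Read-out is AlphaScreen signal from streptavidin donor and nickel chelate acceptor beads (10 ug/mL final each) bridging L3MBTL1 (50 nM) and biotinylated K9-monomethylated H3(1-15) peptide (75 nM), after 30 min compound exposure at room temperature.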
The depositor's hits bear a star; ? = inconclusive; · = no result given; [ ] = remark or other dose. Sampled rows, rich in hits. Any-hit rate of the full collection: about 12%. Calls follow the shape of the dose curve; as a rule, active = well fitted curve in the direction sought with a large enough effect; inconclusive = small, poorly fitted or top-dose-only effect, or another doubt; inactive = no such curve, though single readings can be large; an effect the other way counts as inactive or inconclusive. Potency is read from the fitted curve at half-maximal effect.

SMILES	G9a inh	BAZ2B inh	Sfp inh	JMJD2A Tudor	HP1b binding inh	L3MBTL1 inh
O=C(COC(=O)/C=C/c1cccc([N+](=O)[O-])c1)NCc1ccco1	9.6%	70.8µM*	1.4%	-23.2%	11.9%	-13.1%
Cc1ccc(CSCC(=O)N2CCN(c3ccccc3F)CC2)cc1	5.8%[59 µM]	8.5%	·	8.6%	85.3%	·
CC(=O)c1c(C)nn(CCC(=O)O)c1C	-40.8%	-3.1%	5.9%	39.8µM*	?	-15.9%
Cc1cc(=O)c2c(O)c3c(O)cc(O)c4c5c(O)cc(O)c6c(O)c7c(=O)cc(C)c8c1c2c(c34)c(c65)c78	8.91µM*	·	50.1µM*	·	·	·
Cc1ccc(CNC(=O)c2c(C)cc(=O)oc2C)cc1	-48.2%	2.1%	3.8%	-11.3%	22.0%	2.5%
CCOc1cc(/C=N/n2c(C)nc3ccccc3c2=O)ccc1O	5.0%	-10.7%	15.3%	-14.8%	-31.3%	·
O=C(CCN1C(=O)/C(=C\C=C\c2ccccc2)SC1=S)Nc1cccc(C(=O)O)c1	·	20µM*	-28.3%	50.1µM*	?	·
Cc1nc(NC(=O)c2ccc([N+](=O)[O-])cc2Cl)sc1C(=O)N(C)C	?	-28.1%	39.8µM*	?	-22.3%	-3.3%
Cc1ccccc1NCc1ccccc1O	39.8µM*	56.2µM*	?	?	-3.4%	-3.1%
CC1(O)C(=O)C=C2C=C(c3ccsc3)OC=C2C1=O (stereo not drawn)	·	·	-14.8%	·	·	·
COc1ccccc1C(=O)NS(=O)(=O)c1ccc(C)cc1	·	·	·	-13.2%	43.8%	4.0%
C/C=C/C=C/C(=O)Nc1nccs1	-11.2%[59 µM]	-3.9%	35.5µM*	?	23.6%	-19.3%
Cc1ccccc1C(=O)/C=C1/c2ccccc2CC(C)(C)N1C	34.5%[59 µM]	50.1µM*	6.6%	-26.3%	25.7%	-3.9%
CCc1ccc(CNC(=O)CCC(=O)N2Cc3cccc(OC)c3Oc3ncccc32)cc1	4.5%[59 µM]	-4.5%	8.9%	-8.2%	21.6%[57 µM]	·
O=C(c1ccc(S(=O)(=O)Nc2ccccc2F)cc1)N1CCN(c2ccccc2O)CC1	?	2.3%	·	31.6µM*	27.3%	-2.6%
COc1ccc(C(C)=O)cc1CSc1nnc(Nc2ccc(C)cc2)s1	10µM*	-33.5%	-1.7%	3.1%	52.7%	5.2%
Cc1ccc(Cl)cc1N1CCN(Cc2nc3c(c(=O)[nH]c(=O)n3C)n2Cc2ccccc2F)CC1	39.8µM*	4.3%	-9.8%	?	18.7%	-8.9%
COCCOC(=O)C1=C(C)NC2=C(C(=O)CCC2)C1c1ccc(N(C)C)cc1 (stereo not drawn)	?	-4.2%	-1.1%	-23.3%	6.7%	-0.1%
O=C(O)CCCC(=O)Nc1cc([N+](=O)[O-])ccc1O	-24.1%	-9.1%	13.2%	-24.2%	44.2%	-1.7%
Cc1ccc2c(c1)C(=O)C(=O)N2CCOc1ccccc1	44.7µM*	?	-5.1%	?	?	-25.1%
Cc1[nH]n(-c2ccccc2)c(=S)c1C=Nc1cccc([N+](=O)[O-])c1	·	22.4µM*	-92.0%	2.51µM*	-72.1%	1.2%
CCCCCCCCCCCCCC(=O)OCC(COP(=O)([O-])OCC[N+](C)(C)C)OC(=O)CCCCCCCCCCCCC (stereo not drawn)	-11.1%[12.7 µM]	·	10.4%	·	·	·
Cc1ccc(-c2ccc(CCC(=O)O)n2-c2ccc(O)cc2)cc1	?	?	-0.7%	?	-20.2%	-3.3%
N#Cc1cccc(-c2nc3cnc(Nc4ccccc4)nc3n(C[C@H]3CCCO3)c2=O)c1	0.5%[12.7 µM]	·	23.0%	·	·	·
CCOC(=O)CN(C(=O)CSc1nnc(-c2ccncc2)n1CCCN(C)C)c1ccccc1	2.82µM*	50.1µM*	-14.0%	?	?	3.0%[11.4 µM]
SMILES	G9a inh	BAZ2B inh	Sfp inh	JMJD2A Tudor	HP1b binding inh	L3MBTL1 inh
CCOc1cc(C(=O)Nc2cc3c(cc2N2CCCC2)n(C)c(=O)n3C)cc(OCC)c1OCC	·	89.1µM*	-12.2%	-29.2%	32.4%	·
NC(=O)CSc1nnc(Cc2csc(Nc3ccccc3)n2)n1Cc1ccccc1	35.5µM*	4.1%	20µM*	?	19.3%	-9.6%
CCOc1ccc(/C=C2\SC(=S)N(NS(=O)(=O)c3ccc(C)cc3)C2=O)cc1OC	?	?	-21.8%	?	-10.0%	-22.9%
COC(=O)CCCC1=CC2=CC(=O)C(C)(OC(=O)c3ccco3)C(=O)C2=CO1 (stereo not drawn)	·	·	-1.8%	·	·	·
N#Cc1ccc(CSc2nnc(-c3ccccc3)n2Cc2ccco2)cc1	·	-35.3%	-2.0%	-21.6%	-2.5%	-0.3%
CCCCC(c1nnnn1CC1CCCO1)N1CCN(Cc2ccccc2)CC1 (stereo not drawn)	?	-1.4%	8.9%	-33.0%	39.1%	16.7%
COC/C=C/C1=CC2=CC(=O)C(C)(OC(=O)c3ccco3)C(=O)C2=CO1 (stereo not drawn)	?	50.1µM*	56.2µM*	·	·	·
Cc1ccc(S(=O)(=O)Nc2ccc(S(=O)(=O)Nc3cc(C)nc(C)n3)cc2)cc1	10µM*	?	-16.6%	1.4%	40.9%	3.7%
Cc1nc2scc(-c3ccco3)c2c(=O)n1/N=C/N(C)C	-38.5%[12.7 µM]	-0.7%	12.6µM*	-23.0%	23.1%	·
C#CCOCCOCCOCCNc1nc(N2CCN(C(=O)[C@H](C)n3cc(CCCN=C(N)N)nn3)CC2)nc(N2CCN(C(=O)[C@H](Cc3ccc(O)cc3)n3cc(CCO)nn3)CC2)n1	31.6µM*	?	-15.4%	·	·	2.2%
COC(=O)c1cc(CC(=O)c2ccc(O)cc2O)c(C)o1	94.7%[59 µM]	?	9.6%	-12.8%	17.3%	-2.2%
Cc1nc(CCNC(=O)c2cc(COc3ccc(F)cc3Cl)on2)sc1C	·	-29.7%	39.8µM*	-10.9%	19.2%	·
COc1ccccc1-c1nnc2n1N=C(C(C)(C)C)CS2	-9.7%[12.7 µM]	0.3%	14.7%	-2.7%	19.3%	·
Cc1ccc(NC(=O)c2ccc(-c3nn(C)c(=O)c4ccccc34)cc2)cc1	18.3%	2.3%	79.4µM*	0.0%	31.9%	·
CSc1ccccc1NC(=O)c1noc(C)c1[N+](=O)[O-]	35.5µM*	-16.7%	44.7µM*	-23.1%	5.1%	·
CCCN(CCC)CCCNC(=O)c1cc2c(=O)[nH]c3ccccc3c2n1C	32.3%	8.9%	5.8%	-10.3%	15.8%	·
O=C(CCN1C(=O)/C(=C/c2ccc(F)cc2)SC1=S)NNC(=O)c1cccnc1	13.4%[59 µM]	-4.2%	-13.0%	-1.4%	23.3%	-2.0%
NC(=O)N/N=C/c1ccc(-c2ccc(S(=O)(=O)Nc3ncccn3)cc2)o1	11.2µM*	-12.4%	·	-11.7%	12.8%	-22.9%
O=C(CSc1nnc(-c2ccccc2F)n1CCc1ccccc1)Nc1ccc2[nH]c(=O)[nH]c2c1	-48.8%[59 µM]	-28.4%	-6.2%	-35.9%	13.8%	-0.3%
